Data reported in PubChem BioAssay AID602314 (ICCB-Longwood Screening Facility, Harvard Medical School, 2012).
Out of some 84,000 compounds screened, about 110 (0.13%) were called active. For the sample, actives were picked, then their nearest neighbours and some compounds at random. Values without a mark were called inactive. Rule as the data show it: active = inhibition above about 30% (passing the limit was not always enough); inactive = the rest.

tested on: MgrA (MarR family transcriptional regulator), Staphylococcus aureus Newman; assay: S. aureus MgrA activity modulators, primary screen, biochemical, S. aureus Newman, fluorescence polarization (AID 602314); settings: MgrA-DNA binding, hits give high values, concentration not given here;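 also: 0% = protein plus DNA without compound and 100% = DNA alone without protein; higher means less MgrA bound to DNA so lower polarization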

Compared with O=C1CSC(=S)N1c1ccc(Oc2ccc(Cl)cc2)cc1, COc1ccc(O)c(/C=N/NC(=O)c2ccn(Cc3ccc(Cl)cc3)n2)c1 is higher in inhibition: -2.4% for the first, 2.4% for the second.

Going from Cn1nnc(NC(=O)COc2ccccc2)n1 to CN(C(=O)CSc1nncc(=O)[nH]1)c1ccccc1, the inhibition falls from -1.4% to -1.65%.

First: NC(=O)c1c(NC(=O)c2ccccc2)sc2c1CCCC2
Second: O=C(c1cc(-c2ccccc2)c(C(F)(F)F)s1)N1CCCC1
The inhibition of the first is higher: 0.05% for the first, -2.9% for the second.

First: CC/C(=N\OC(=O)c1cccs1)c1ccc(-c2ccccc2F)cc1
Second: COC(=O)c1ccc(C2NN=C(c3ccccc3)S2)cc1 (stereo unspecified)
The inhibition of the first is higher: 4.4% for the first, 2.7% for the second.

Compared with CN(C)C(=O)Cn1c(=O)n(S(=O)(=O)c2ccccc2)c2ccccc21, CCn1c(=O)c2ccccc2n(CC(=O)c2ccc(C)cc2)c1=O is lower in inhibition: 7.3% for the first, -1.25% for the second.

Compared with CN(C)c1ncnc2nc[nH]c12, COc1cc(C)nc(NN)n1 is higher in inhibition: 0.75% for the first, 2.8% for the second.

Going from CCCN(CCC)S(=O)(=O)c1cccc2c(N)cccc12 to CCCN(c1ccc(C)cc1)c1nc(=O)c2cccnc2s1, the inhibition rises from -2.2% to 0.75%.

First: CC1=C(C(=O)OCCOC(C)C)C(c2ccccc2OCc2ccccc2)NC(=O)N1 (stereo unspecified)
Second: COc1cccc(CNn2cn[nH]c2=S)c1OCc1ccccc1
The inhibition of the first is lower: -4.9% for the first, 0.8% for the second.

Compared with CC1(C)COC(c2cccc(C#N)c2)OC1, CC1(C)CC(CC#N)(c2ccccc2)CCO1 (stereo unspecified) is higher in inhibition: -1.45% for the first, -1.15% for the second.

First: CCN1CCCc2cc(CN(CCN3CCOCC3)C(=S)Nc3c(C)cc(C)cc3C)ccc21
Second: CCC(NC(=O)Nc1cc(C)cc(C)c1)c1c(-n2cccc2)sc2c1CCN(CC)C2 (stereo unspecified)
The inhibition of the first is higher: 4.95% for the first, 1% for the second.

Compared with COC(=O)C1=C(C)NC2=C(C(=O)CC(c3ccc(Cl)cc3)C2)C1c1ccc(OC(C)=O)c(OC)c1 (stereo unspecified), CCOC(=O)c1sc(SC)c2c1CC(c1ccc(C)cc1)CC2=O (stereo unspecified) is higher in inhibition: -2.1% for the first, -0.2% for the second.

First: OCC(O)CN(c1ccccc1)c1ccccc1 (stereo unspecified)
Second: O=C(OC(C(=O)c1ccccc1)c1ccccc1)c1cccc(O)c1 (stereo unspecified)
The inhibition of the first is lower: -1.8% for the first, -1% for the second.

Going from Cc1ccc2cc(C#N)c(SCC(=O)Nc3ccccc3)nc2c1 to CC(=O)Nc1ccc(-c2nc(-c3ccccc3)c3cc(C)ccc3n2)cc1, the inhibition rises from -0.85% to 0.5%.

First: O=C(CCSc1ccc(Cl)cc1)Nc1ccc(F)c(F)c1F
Second: Cn1c(SCC(=O)NCc2ccc(Cl)cc2)nnc1-c1ccc(Cl)cc1
The inhibition of the first is higher: 0.15% for the first, -0.25% for the second.

First: COc1ccccc1Nc1n[nH]c(=S)n1C(=O)c1cccs1
Second: O=C(O)c1ccccc1Cc1cccs1
The inhibition of the first is higher: 2.9% for the first, -3.8% for the second.

Going from O=C(O)CCc1nn2c(=O)c3ccccc3nc2s1 to CCCc1c(C)nc2c(C)cccc2c1SCCC(=O)O, the inhibition rises from -0.2% to 0%.

Going from C=CCn1c(=O)c(C(=O)NCC2CCCN2CC)c(O)c2cc(OC)c(OC)cc21 (stereo unspecified) to COc1cc(C2C3=C(CC(C)(C)CC3=O)OC3=C2C(=O)CC(C)(C)C3)c(Br)cc1OCC(=O)O, the inhibition rises from -0.05% to 3.4%.

Compared with NC(=O)c1sccc1NS(=O)(=O)c1ccc(Cl)c(Cl)c1, O=C(O)CNC(=O)c1ccc(Cl)c(Cl)c1 is lower in inhibition: 2.05% for the first, -1.25% for the second.

Compared with CSc1ncc(C(N)=O)c(N)n1, NC(=O)c1ccccc1N=Cc1ccc2ccccc2c1 is higher in inhibition: -4% for the first, -2.2% for the second.

First: COc1ccccc1NC(=O)C1CC(=O)N(CCc2ccccc2)C(=Nc2ccccc2)S1 (stereo unspecified)
Second: CN(Cc1ccccc1)C(=O)c1cccc(-c2nnc(-c3ccccc3)o2)c1
The inhibition of the first is lower: 0.9% for the first, 1.3% for the second.

Going from O=C(O)COc1ccc(NC(=O)c2ccccc2F)cc1 to CSC(=Nc1ccccc1F)Nc1ccccc1F, the inhibition falls from -2.2% to -2.5%.

First: CC(C)=CC(=O)Nc1nc2ccc(C)cc2s1
Second: Cc1nc2ccc(C(=O)OCCC(F)(F)F)cc2[nH]1
The inhibition of the first is higher: 5.35% for the first, -0.25% for the second.

First: c1ccc(NC2CCCCC2)cc1
Second: CC1CCCCN1C(=O)c1ccccc1F (stereo unspecified)
The inhibition of the first is higher: -1.2% for the first, -1.4% for the second.

Going from c1ccc(CNC2C3CC4CC(C3)CC2C4)nc1 (stereo unspecified) to CC1CCCN(c2ncccc2C(=O)NCC2CCCO2)C1 (stereo unspecified), the inhibition rises from -6% to 1.1%.

Going from CC12CC[C@H](CC1=O)C2(C)C to Cc1cc(C)c(C(=O)N2CCCCC2C)c(C)c1 (stereo unspecified), the inhibition falls from 0.7% to -0.7%.

First: Nc1cc(C(=O)OCC(=O)NC2CCCCCC2)ccc1Cl
Second: O=C(O)C1CCCCC1C(=O)Nc1ccc2[nH]c(=S)sc2c1 (stereo unspecified)
The inhibition of the first is lower: -0.65% for the first, 6.3% for the second.

Compared with Cc1ccccc1CNCc1cccs1, Cc1[nH]ncc1-c1ccccc1 is higher in inhibition: -3.4% for the first, -1.4% for the second.

Going from O=c1[nH]c2ccccc2c(=O)n1NS(=O)(=O)c1ccc2ccccc2c1 to CC(=O)N1N=C(c2c(-c3ccccc3)c3cc(Cl)ccc3[nH]c2=O)CC1c1cccc(Br)c1 (stereo unspecified), the inhibition falls from 1.35% to -1.4%.

Compared with CC(C)C(=O)N=C1SC2CS(=O)(=O)CC2N1CCc1ccccc1 (stereo unspecified), Cc1ccc2c(c1)c1c(n2CC(O)CNCc2ccccc2)CCCC1 (stereo unspecified) is lower in inhibition: 0.45% for the first, -1.7% for the second.

Going from CCCn1nnnc1NC(=S)NC(=O)c1cc2ccccc2o1 to C=CCNC(=O)c1cc(-c2ccccc2O)on1, the inhibition falls from 3.35% to 0.8%.

First: O=C(O)C1C2CCC(C2)C1C(=O)NCCCN1CCCC1=O (stereo unspecified)
Second: O=C(NC1CCCCNC1=O)c1ccc(N2CCOCC2)nc1 (stereo unspecified)
The inhibition of the first is higher: 1.45% for the first, -0.3% for the second.

Compared with O=[N+]([O-])c1ccc(Oc2cccc(Cl)c2)nc1, COc1ccc(N=Cc2nc(-c3ccccc3Br)oc2O)c([N+](=O)[O-])c1 is higher in inhibition: -0.6% for the first, 4.2% for the second.

First: CCOC(=O)N1CCN(Cc2nc3c(c(=O)n(C)c(=O)n3C)n2CC)CC1
Second: C=CCSc1nc2c(c(=O)[nH]c(=O)n2C)n1C/C=C(\C)Cl
The inhibition of the first is higher: 6.15% for the first, 3% for the second.

First: CC(NC(=S)Nc1ccc(S(N)(=O)=O)cc1)c1ccc2c(c1)OCO2 (stereo unspecified)
Second: CCC(=O)Nc1cc(NC(=O)c2ccco2)ccc1C
The inhibition of the first is higher: 0.45% for the first, -1.65% for the second.

Compared with Cc1ccc(C(=O)[C@@H]2[C@@H](C(C)(C)C)C(C#N)(C#N)[C@@]3(C)C=Cc4ccccc4N23)cc1, Cc1onc(-c2ccccc2)c1C(=O)N=C(N)c1ccc(Cl)cc1 is lower in inhibition: -0.85% for the first, -1.9% for the second.

First: CCc1cccc(CC)c1N1C(=O)C(C)=C(C)C1=O
Second: CCOC(=O)CC1=C(C(=O)OCC)C(c2c(F)cccc2Cl)C(C#N)=C(N)O1 (stereo unspecified)
The inhibition of the first is lower: -0.9% for the first, 0.2% for the second.

First: C=CCNC(=O)c1ccc(OCC=C)cc1
Second: C=CCNC(=O)c1cc(Br)cs1
The inhibition of the first is lower: 0.4% for the first, 0.6% for the second.

Cc1nc(SCSc2nc3ccccc3s2)nc2c1CCCC2 and Cc1nc2onc(OCC(=O)OCc3ccccc3)c2c(C)c1C are the same in inhibition: 0.6% for the first, 0.6% for the second.

First: CCN(CC)S(=O)(=O)c1cc2c3c(c1)c(C)cc(=O)n3CCC2
Second: COc1ccc2[nH]c(=O)c(CN(Cc3ccc(C)cc3)C(C)=O)cc2c1
The inhibition of the first is lower: 0.85% for the first, 3.85% for the second.

Going from O=C(c1ccc(Br)cc1)c1cc2cc(Br)cc(Br)c2o1 to COC(=O)c1sc(-c2ccc(Cl)cc2)cc1NC(=O)c1ccc2nsnc2c1, the inhibition falls from 1.1% to -0.8%.

Compared with COc1cccc(O)c1C(=O)NCC(=O)O, COC(=O)COc1ccccc1C#N is higher in inhibition: -1.1% for the first, 0.4% for the second.

First: CCNc1sc(C(=O)OC)c(N)c1C#N
Second: COc1ccc(C(=O)COC2=C(C#N)C3(CCCC3)C(C#N)C(=S)N2)cc1OC (stereo unspecified)
The inhibition of the first is higher: 0.25% for the first, -1.5% for the second.

First: COc1ccc(Cl)c2c1NC(c1ccncc1)C1CC=CC21 (stereo unspecified)
Second: O=C(NN=c1c(=O)c2ccccc2c1=O)c1ccncc1
The inhibition of the first is lower: 0% for the first, 1.9% for the second.

Going from Cc1ccc2c(c1)NC(c1cc(Cl)cc(Cl)c1O)c1cccn1-2 (stereo unspecified) to CC1(C)CC(=O)C2=C(C1)OC1=C(C(=O)CC(C)(C)C1)C2c1cn(Cc2ccc(Cl)cc2Cl)nc1-c1ccccc1, the inhibition falls from 0.6% to -0.5%.

First: O=C1CCCN1c1ccc(OC(F)(F)F)cc1
Second: CN(C(=O)c1cc2nc(-c3ccco3)cc(C(F)(F)F)n2n1)c1ccc(OC(F)(F)F)cc1
The inhibition of the first is lower: -1.5% for the first, -0.95% for the second.

Compared with C=CCC1NC(C)(C)Cc2ccccc21 (stereo unspecified), CC(C)(C)c1c[n+](-c2ccccc2)c2n1CCS2 is higher in inhibition: -0.25% for the first, 0.1% for the second.

Compared with NCC1(N2CCCCC2)CCCCC1, O=C(c1ccco1)N1CCN(c2cnn(-c3ccccc3)c(=O)c2Cl)CC1 is higher in inhibition: -1.35% for the first, -0.95% for the second.

Compared with Cc1cc(C)cc(C(=O)OCC(=O)Nc2cccc(C(F)(F)F)c2)c1, O=[N+]([O-])c1cc(C(F)(F)F)cc([N+](=O)[O-])c1Oc1ccc(Cl)cc1Cl is lower in inhibition: 3.35% for the first, 3.2% for the second.

Going from CC1OC(O[C@H]2/C=C/C=C/C=C/C=C/C=C/C=C/C=C/[C@H](C)[C@@H](O)[C@@H](C)[C@H](C)OC(=O)CC(O)CC(O)CCC(O)C(O)CC(O)CC3(O)C[C@H](O)C(C(=O)O)C(C2)O3)C(O)[C@H](N)C1O (stereo partly specified) to O=C(Nc1ccccc1)OCC12COC(c3ccccc3)N1C(c1ccccc1)OC2 (stereo unspecified), the inhibition falls from 2.9% to -1.5%.

With O=c1[nH]nc(-c2ccccc2)[nH]1 the inhibition was -1.6%.

With O=C(O)C1=Cc2sc3c(c2CS1)CCCC3 the inhibition was 72.7% (active).
C=CCNC(=O)c1ccc2nc(-c3ccco3)c(-c3ccco3)nc2c1 was tested, and the inhibition was 59.2% (active).
